According to PubChem BioAssay (NCI):
Compounds without any hit were thinned out: in the full panel of roughly 83,000, 20% have a hit.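 Negative percent growth values reflect cell death: -40 means 40% of the cells present at the start died, and -100 means all died.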 Calls of active or inactive are those of the source.

The compounds below were run on ACHN renal (assay: NCI-60 one-dose screen, 48 h (100 = growth as untreated, 0 = no growth, -100 = all killed)). Details: 10 µM unless noted.
Protocol: Growth inhibition of the ACHN human tumor cell line is measured as a screen for anti-cancer activity. Cells are grown in 96 well plates and exposed to the test compound for 48 hours. Compounds are tested at a single concentration, which is 10^-5 M for most compounds. The reported endpoint is percent growth (GI% or GIPRCNT), where numbers from 0 - 100% represent growth inhibition, and numbers from -100% - 0 represent cell death. For example, a value of 40 represents 60% growth inhibition. A value of 0 means no net growth occurred over the course of the experiment. A value of -40 indicates 40% of cells at the beginning of the experiment died by the end of the experiment. A value of -100 means all cells are dead at the end of the experiment.
NCI-60 Human Tumor Cell Lines Screen was performed using the standard one-dose NCI protocol, which is described in more detail at https://dtp.cancer.gov/discovery_development/nci-60/default.htm.
Compounds with GIPRCNT values below 10 were considered active. Activity score was based on GIPRCNT using the following formula: […]
Score is 0 for GIPRCNT values of 100 or above, 50 for GIPRCNT values of 0, and 100 for GIPRCNT values of -100.

SMILES | growth
O=C(CN1C(=O)CCC1=O)Nc1ncc(Cc2ccc(F)cc2)s1 | 98.6% (inactive)
CO[C@H]1/C=C(/C)CCC[C@H](C)[C@H](O)[C@@H](C)C(=O)C(C)(C)[C@@H](O)CC(=O)O[C@@H]1/C(C)=C/c1csc(C)n1 | 50% (inactive)
CCOC(=O)C(=Cc1cccc(Br)c1)C(=O)OCC | 27.7% (inactive)
Nc1ncnc2c1N=C(c1ccc3c(c1)OCO3)CC(c1cccc(Nc3ccnc4cc(Cl)ccc34)c1)N2 (stereo not given) | 67.5% (inactive)
N#CC1C=CN(CC(N)=O)c2ccc3cccnc3c21 (stereo not given) | 104% (inactive)
O=C1/C(=C/c2ccc(Cl)c(Cl)c2)CN(C(=O)C(Cl)Cl)C/C1=C\c1ccc(Cl)c(Cl)c1 | -100% (active)
Nc1c(C(=O)Nc2ccccc2Cl)sc2nc3c(cc12)C(O)CCC3 (stereo not given) | 57.1% (inactive)
O=C(c1ccc(-c2nc(CSc3nc4ccccc4s3)no2)cc1)N1CCSCC1 | 60.4% (inactive)
C[C@]12CC[C@@H]3c4ccc(O)c([N+](=O)[O-])c4CC[C@H]3[C@@H]1CCC2=O | 94.1% (inactive)
O=[N+]([O-])c1ccc(S(=O)(=O)N2CCN(C3=NS(=O)(=O)c4ccccc4N3c3ccccc3)CC2)cc1 | 99.3% (inactive)
CCN(CC)CCSc1nc(-c2ccccc2)c(C#N)c(=O)[nH]1 | 112% (inactive)
O=C(O)[C@@H]1c2ccccc2-c2ccccc2[C@H]1C(=O)O | 98.7% (inactive)
CC(=O)N1N=C(c2ccc(Nc3nc(Nc4ccc(Cl)cc4)nc(Nc4ccc(Cl)cc4)n3)cc2)CC1c1ccco1 (stereo not given) | 98.8% (inactive)
CCN(CC)c1nc(SCc2ccccc2Cl)ncc1C | 108% (inactive)
C#CCOc1cccc(Nc2ncnc3ccc(NC(=O)CCl)cc23)c1 | -80.8% (active)
Nc1c(C(=O)Nc2ccncc2)sc2nc3c(cc12)CCCCCC3 | 108% (inactive)
COc1cc(-c2cc(-c3cccs3)c(C#N)c(N3CCOCC3)n2)cc(OC)c1OC | 71.2% (inactive)
CN(C)CCCn1c2c(c3ncccc3c1=O)C(=O)c1ccccc1-2 | 15.2% (inactive)
COc1ccc2c(O)c(/C=C3\N=Nc4ncccc43)oc2c1C[C@H]1CCNC[C@H]1F | 4.51% (active)
Oc1ccc(CCn2c(O)c(/C=C3\CN=c4ccccc4=N3)sc2=S)cc1 | 54.3% (inactive)

SMILES | growth
CC(C)=CCC[C@](C)(O)[C@H]1CC[C@]2(C)[C@@H]1CC[C@@H]1[C@@]3(C)Cc4nccnc4C(C)(C)[C@@H]3CC[C@]12C | 85% (inactive)
CCOC(=O)c1cc(-c2ccc([N+](=O)[O-])cc2)n(-c2ccc(C(=O)O)c(O)c2)c1C | 68.7% (inactive)
COC(=O)CCC(=O)C(=O)OC | 6.94% [10 mM] (active)
CC(=O)[C@@H]1CCC=C2CC[C@]3(C)[C@@H](CC[C@@H]4[C@@]5(C)CCCNC(C)(C)[C@@H]5CC[C@]43C)[C@H]21 | -82.4% (active)
CN(C)CCNC(=O)c1cccc(-c2cnc3ccc(-c4ccc5c(c4)OCO5)nn23)c1 | 47.8% (inactive)
CC(=O)OCc1nc(C#N)c(N(C)C)o1 | 98% (inactive)
COc1ccc(C(=S)N2CCN(c3ccccc3Cl)CC2)cc1OC | 97.2% (inactive)
C=C(C)[C@@H]1CC[C@]2(C(=O)OC)CC[C@]3(C)[C@H](CC[C@@H]4[C@@]5(C)C/C(=C/NC(N)=S)C(=O)C(C)(C)[C@@H]5CC[C@]43C)[C@@H]12 | 77.6% (inactive)
CC(O)c1cnc(/C=C2\SC(=S)N(Cc3ccccc3)C2=O)s1 (stereo not given) | 88.2% (inactive)
O=C1/C(=C/c2ccc(Cl)cc2)COc2ccc(O)cc21 | 80% (inactive)
COc1ccc2cc(-c3ccc(NC(C)=O)c(=O)o3)ccc2c1 | 98.7% (inactive)
CC(C)N1CN2C(=S)NC3C2N(C1)C(=S)N3C (stereo not given) | 117% (inactive)
O=S(=O)(NCCNc1cc(-c2c(-c3cccc(O)c3)nc3sccn23)ccn1)c1ccc(C(F)(F)F)cc1 | 33.2% (inactive)
CC(C)n1cnc2c(=S)nc[nH]c21 | 93.7% (inactive)
O=C(Nc1nc2ccc(F)cc2s1)c1cccnc1Nc1ccc(Cl)cc1 | 38.8% (inactive)
CCN(CC)c1ccc(/C=C/C(=O)c2ccc(Nc3nc(Nc4ccccc4)nc(Nc4ccccc4)n3)cc2)cc1 | 49.1% (inactive)
O=C1NCCC12CCN(c1c(Cl)cncc1-c1ccc(O)cc1)CC2 | 70.2% (inactive)
COc1cccc([C@H]2c3[nH]c4ccccc4c3C[C@H]3C(=O)N(CCCCCCC(=O)NO)CC(=O)N23)c1 | 69.1% (inactive)
CNC(=O)c1cc(Oc2ccc3c(c2)sc2nc(-c4cc(OC)c(OC)c(OC)c4)cn23)ccn1 | 51.9% (inactive)
C/C(=C(/c1ccc(Cl)cc1)c1ccc(OCCN2CCCC2)cc1)c1ccc(Cl)cc1 | 104% (inactive)
